According to PubChem BioAssay (NCATS):
Records with an inconclusive call do not appear. Calls of active or inactive are those of the source. Unless noted, calls follow the shape of the dose curve; as a rule, active = well fitted curve in either direction with a large enough effect (not every such curve was filed as active); inconclusive = small, poorly fitted or top-dose-only effect, or another doubt; inactive = flat fitted curve, though single readings scatter.

Legend:
[1] = target: Lysosomal acid glucosylceramidase (Homo sapiens) (UniProt P04062); test: Glucocerebrosidase-p2 (AID 348; in the data active = potency below about 10 µM; also: potency is read from the fitted curve at half-maximal effect); conditions: purified GBA, blue fluorogenic substrate, 40 min
Method in brief: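 Normal human glucocerebrosidase (0.2 nM) with blue fluorogenic substrate (80 uM final) in citrate/phosphate pH 5.9 with 10mM sodium taurocholate, 0.01% tween-20; 40 min RT, NaOH/glycine stop; fluorescence Ex 365/Em 440; AC50 from a titration from 0.6 nM upwards.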

[2] = AP1 Signaling Pathway (AID 357); conditions: ME-180 AP-1-bla reporter, EGF-induced, beta-lactamase ratio, 5 h; at 7.69 µM (top of the series) unless noted;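 also: ME-180 reporter cells stimulated with EGF at its EC50 level; % is scaled to controls: 0 for no effect and ±100 for the full control effect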
Method in brief: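 Titration-series screen for positive or negative modulators of EC50 EGF-induced signaling in ME-180 cells carrying an AP-1-driven beta-lactamase reporter. After 5 hours at 37 degrees Celsius, CCF4 460nm/530nm emission ratio gave %Activity; AC50 values derived.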

[3] = target: Cytochrome P450 1A2 (Homo sapiens) (UniProt P05177); test: p450-cyp1a2 (AID 410; calls by dose curve;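 also: -100% = full effect of reference inhibitor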); conditions: recombinant CYP1A2, luciferin-ME demethylation, luminescence; series mostly up to 11.4 µM
Method in brief: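 20nM CYP1A2, 100uM Luciferin-ME (=Km), 100mM KPO4; cpd 10 min RT; +NADPH regen, 60 min RT; stop/detect 20 min; luminescence. Normalized to furafylline 57 uM = full inhibition.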

[4] = NFAT Signaling Pathway (AID 444); conditions: Jurkat NFAT-bla M1, carbachol, beta-lactamase ratio, 5 h; at 7.69 µM (top of the series) unless noted;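 also: carbachol stimulus at about its EC50 of 1 µM final; % is scaled to controls: 0 for no effect and ±100 for the full control effect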
Method in brief: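 Jurkat cells with NFAT-driven β-lactamase reporter and co-expressed M1 receptor, stimulated with carbachol (final 1 uM, ~EC50), compound titration, 5 h at 37 °C. CCF4 loaded 1 h at RT; 460/530 nm ratio gave %activity and AC50.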

[5] = Stat Signaling Pathway (AID 446); conditions: ME-180 (cervical carcinoma) SIE beta-lactamase reporter, IL-6 stimulated, 5 h; at 7.69 µM (top of the series) unless noted;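 also: ME-180 cervical cancer cells given 40 pM IL-6 alongside compound; SIE-controlled beta-lactamase reporter measured as 460/530 nm FRET emission ratio; % is scaled to controls: 0 for no effect and ±100 for the full control effect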
Method in brief: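 Compound effects on IL-6-induced STAT reporter activity were measured in ME-180 cells. After overnight culture, cells were co-treated with 40 pM IL-6 for 5 hrs before beta-lactamase substrate loading at room temperature.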

[6] = target: Glucocorticoid receptor (Homo sapiens) (UniProt P04150); test: GR-GFP Redistribution (AID 450;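 active = compounds whose dose series gives a full or clear partial fitted curve of increased nuclear translocation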; also: potency is read from the fitted curve at half-maximal effect); conditions: U2OS GR-GFP nuclear translocation, laser cytometry, 2 h
[7] = target: Glucocorticoid receptor (Homo sapiens) (UniProt P04150); test: GR-EFC Redistribution (AID 451; calls by dose curve; also: potency is read from the fitted curve at half-maximal effect); conditions: CHO-K1 GR-EFC translocation, beta-gal luminescence, 2 h
Method in brief: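 CHO-K1 cells expressing nuclear EA and GR-ED fragments of b-gal; compounds titrated up to 46 uM final, 2 h at 37 C. GR nuclear translocation read as complemented b-gal luminescence after 1 h RT detection.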

[8] = target: Mitogen-activated protein kinase 10 (Mus musculus) (UniProt Q61831); test: JNK3 AlphaScreen Assay (AID 530); conditions: JNK3 lysate, c-Jun phosphorylation; series mostly up to 11.4 µM;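 also: kinase came from lysate of stimulated human HepG2 cells; signal reports phosphorylation of biotinylated GST-cJun 1-79 at Ser73 with 10 µM ATP; % is scaled to controls: 0 for no effect and ±100 for the full control effect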
Method in brief: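 HepG2 lysate (IL-1b/TNFa pre-activated) + biotin-GST-cJun 1-79 + anti-pSer73 cJun; cpd titration, 15 min RT; ATP 10 uM start; Tris pH 7.6, MgCl2, DTT, vanadate; beads in EDTA buffer; AlphaScreen.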

[9] = target: 3',5'-cyclic-AMP phosphodiesterase 4B (Homo sapiens) (UniProt Q07343); test: qHTS Assay for Inhibitors of PDE-IV (AID 607; active = well fitted activation curve with a large enough effect in the main read-out, with a control signal flat, not every such curve was filed as active; also: % of control where 0% means no effect); conditions: HEK293 ACTOne CNG channel cells, membrane potential fluorescence; series mostly up to 22.9 µM
Method in brief: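 ACTOne HEK293 cells carry a modified cAMP-gated CNG channel and express endogenous PDE4; plated 1000 cells/well, compounds up to 22.9 uM final. Membrane-potential dye fluorescence (ex 535/em 590) was read; parental cells received 10 uM forskolin + 100 uM RO 20-1724.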

Sequence of Glucocorticoid receptor (Homo sapiens) (P04150 whole entry, looked up, the tested form may be a part): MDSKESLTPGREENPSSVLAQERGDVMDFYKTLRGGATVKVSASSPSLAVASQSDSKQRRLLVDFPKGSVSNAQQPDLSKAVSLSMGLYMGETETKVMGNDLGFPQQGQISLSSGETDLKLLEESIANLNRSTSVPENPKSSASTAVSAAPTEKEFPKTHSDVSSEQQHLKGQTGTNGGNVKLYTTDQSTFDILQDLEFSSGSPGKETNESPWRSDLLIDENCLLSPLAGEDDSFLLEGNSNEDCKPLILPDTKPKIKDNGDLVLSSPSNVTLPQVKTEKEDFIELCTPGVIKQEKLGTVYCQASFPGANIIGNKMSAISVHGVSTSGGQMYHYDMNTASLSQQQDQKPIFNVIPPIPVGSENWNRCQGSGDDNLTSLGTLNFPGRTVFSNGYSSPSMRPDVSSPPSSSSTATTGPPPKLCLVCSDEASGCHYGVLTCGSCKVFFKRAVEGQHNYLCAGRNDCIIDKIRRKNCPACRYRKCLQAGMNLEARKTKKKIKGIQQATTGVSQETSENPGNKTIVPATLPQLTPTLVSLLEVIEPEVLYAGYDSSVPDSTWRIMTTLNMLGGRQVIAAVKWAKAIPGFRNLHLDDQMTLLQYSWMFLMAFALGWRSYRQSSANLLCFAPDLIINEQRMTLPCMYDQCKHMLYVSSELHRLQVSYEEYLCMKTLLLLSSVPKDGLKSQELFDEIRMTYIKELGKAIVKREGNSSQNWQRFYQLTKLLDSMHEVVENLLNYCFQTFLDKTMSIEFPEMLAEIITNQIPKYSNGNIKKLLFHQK
Sequence of Lysosomal acid glucosylceramidase (Homo sapiens) (P04062 whole entry, looked up): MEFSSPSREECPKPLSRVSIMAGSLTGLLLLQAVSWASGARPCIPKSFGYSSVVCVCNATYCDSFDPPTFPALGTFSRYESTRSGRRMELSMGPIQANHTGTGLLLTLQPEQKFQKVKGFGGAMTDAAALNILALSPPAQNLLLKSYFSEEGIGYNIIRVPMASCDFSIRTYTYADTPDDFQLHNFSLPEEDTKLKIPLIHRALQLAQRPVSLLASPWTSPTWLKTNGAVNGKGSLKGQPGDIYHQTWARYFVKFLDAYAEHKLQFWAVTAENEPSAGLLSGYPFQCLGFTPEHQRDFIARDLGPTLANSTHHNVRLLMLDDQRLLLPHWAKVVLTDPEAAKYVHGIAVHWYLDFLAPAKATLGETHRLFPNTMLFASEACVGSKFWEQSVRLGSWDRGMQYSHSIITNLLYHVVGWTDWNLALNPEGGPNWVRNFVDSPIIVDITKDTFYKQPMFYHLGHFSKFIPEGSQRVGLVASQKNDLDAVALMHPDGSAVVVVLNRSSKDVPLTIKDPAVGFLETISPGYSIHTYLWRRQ
Sequence of 3',5'-cyclic-AMP phosphodiesterase 4B (Homo sapiens) (Q07343 whole entry, looked up): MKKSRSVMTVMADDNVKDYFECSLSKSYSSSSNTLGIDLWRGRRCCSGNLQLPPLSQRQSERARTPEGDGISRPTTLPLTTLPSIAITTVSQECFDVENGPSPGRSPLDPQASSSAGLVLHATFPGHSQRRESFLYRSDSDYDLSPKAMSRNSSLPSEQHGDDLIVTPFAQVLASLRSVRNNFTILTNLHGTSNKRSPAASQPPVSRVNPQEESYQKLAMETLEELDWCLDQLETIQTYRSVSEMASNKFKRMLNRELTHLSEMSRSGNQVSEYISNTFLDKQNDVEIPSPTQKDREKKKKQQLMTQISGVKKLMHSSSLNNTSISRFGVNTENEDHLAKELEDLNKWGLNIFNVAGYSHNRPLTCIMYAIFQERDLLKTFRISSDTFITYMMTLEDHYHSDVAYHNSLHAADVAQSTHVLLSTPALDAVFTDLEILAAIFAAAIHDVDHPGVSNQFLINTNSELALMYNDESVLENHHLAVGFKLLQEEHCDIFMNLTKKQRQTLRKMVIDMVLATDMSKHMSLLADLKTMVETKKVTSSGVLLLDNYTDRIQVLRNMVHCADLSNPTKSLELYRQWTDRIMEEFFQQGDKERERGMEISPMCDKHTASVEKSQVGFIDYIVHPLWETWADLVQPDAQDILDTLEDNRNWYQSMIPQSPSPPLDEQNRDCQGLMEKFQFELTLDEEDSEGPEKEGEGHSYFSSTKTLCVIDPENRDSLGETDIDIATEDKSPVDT
Sequence of Cytochrome P450 1A2 (Homo sapiens) (P05177 whole entry, looked up): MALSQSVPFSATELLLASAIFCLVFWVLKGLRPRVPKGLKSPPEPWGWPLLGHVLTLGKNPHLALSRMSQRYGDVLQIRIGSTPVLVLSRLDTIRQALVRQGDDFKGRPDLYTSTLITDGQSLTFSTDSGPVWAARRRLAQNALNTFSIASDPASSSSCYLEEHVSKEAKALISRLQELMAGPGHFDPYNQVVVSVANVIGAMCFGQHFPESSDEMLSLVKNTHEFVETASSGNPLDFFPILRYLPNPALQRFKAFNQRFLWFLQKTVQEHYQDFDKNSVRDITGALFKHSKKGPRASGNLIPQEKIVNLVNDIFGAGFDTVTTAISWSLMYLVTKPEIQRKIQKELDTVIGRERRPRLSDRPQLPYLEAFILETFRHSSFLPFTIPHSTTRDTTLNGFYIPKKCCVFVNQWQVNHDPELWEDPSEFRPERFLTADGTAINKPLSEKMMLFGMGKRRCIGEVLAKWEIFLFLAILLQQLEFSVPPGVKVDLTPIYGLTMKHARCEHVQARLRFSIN

Nc1ccccc1CCCC(=O)O
inactive: Potency [1] > 11.4 µM | activity change, negative = inhibition [2] -5.22% | Potency [3] | activity change, negative = inhibition [4] 0.568% | activity, negative = inhibition [5] 4.31% | Potency [6] > 46 µM | Potency [7] > 9.22 µM | Potency [8] | Potency [9]

Cc1ccccc1S(=O)(=O)O[C@@H]1NS(=O)(=O)c2ccccc21
inactive: Potency [1] > 11.4 µM | activity change, negative = inhibition [2] 6.97% | activity change, negative = inhibition [3] 13.5% [at 2.29 µM] | activity change, negative = inhibition [4] 10.8% | activity, negative = inhibition [5] 0.825% | Potency [6] > 46 µM | Potency [7] > 9.22 µM | Potency [8] | Potency [9]

CCN(CC(=O)O)CC(=O)O
inactive: Potency [1] > 11.4 µM | activity change, negative = inhibition [2] -0.0102% | Potency [3] | activity change, negative = inhibition [4] 0.338% | activity, negative = inhibition [5] 13.7% | Potency [6] > 46 µM | Potency [7] > 9.22 µM | Potency [8] | Potency [9]

Nc1nc(SCC(=O)O)[nH]c(=O)c1N
inactive: Potency [1] > 11.4 µM | activity change, negative = inhibition [2] 4.37% | Potency [3] | activity change, negative = inhibition [4] 10.6% | activity, negative = inhibition [5] 4.74% | Potency [6] > 46 µM | Potency [7] > 9.22 µM | Potency [8] | Potency [9]

O=C1CCC(c2ccccc2)(c2ccccc2)CC1
inactive: Potency [1] > 11.4 µM | activity change, negative = inhibition [2] 5.18% | Potency [3] | activity change, negative = inhibition [4] -2.6% | activity, negative = inhibition [5] 1.75% | Potency [6] > 46 µM | Potency [7] > 9.22 µM | Potency [8] | Potency [9]

Nc1nc2c(c(=O)[nH]1)N[C@H](CCNc1ccc(C(=O)O)cc1)CN2
inactive: Potency [1] > 11.4 µM | activity change, negative = inhibition [2] -0.0764% | Potency [3] | activity change, negative = inhibition [4] 14.5% | activity, negative = inhibition [5] -3.77% | Potency [6] > 46 µM | Potency [7] > 9.22 µM | Potency [8] | Potency [9]

O=C(O)CCC(O)=C1S(=O)(=O)OCCOS1(=O)=O
inactive: Potency [1] > 11.4 µM | activity change, negative = inhibition [2] -1.99% | Potency [3] | activity change, negative = inhibition [4] 2.36% | activity, negative = inhibition [5] 2.62% | Potency [6] > 46 µM | Potency [7] > 9.22 µM | Potency [8] | Potency [9]

O=C(Nc1ccc2oc(=O)c(C(=O)O)cc2c1)Oc1ccccc1
inactive: Potency [1] > 11.4 µM | activity change, negative = inhibition [2] -4.82% | activity change, negative = inhibition [3] -15.3% [at 2.29 µM] | activity change, negative = inhibition [4] 9.87% | activity, negative = inhibition [5] 1.95% | Potency [6] > 46 µM | Potency [7] > 9.22 µM | Potency [8] | Potency [9]

Cc1ccc(S(=O)(=O)N[C@H](CO)C(=O)O)cc1
inactive: Potency [1] > 11.4 µM | activity change, negative = inhibition [2] 1.84% | Potency [3] | activity change, negative = inhibition [4] -20.5% | activity, negative = inhibition [5] 0.571% | Potency [6] > 46 µM | Potency [7] > 9.22 µM | Potency [8] | Potency [9]

S=c1nc[nH]c2c1ncn2Cc1ccco1
inactive: Potency [1] > 11.4 µM | activity change, negative = inhibition [2] 8.99% | Potency [3] | activity change, negative = inhibition [4] -0.242% | activity, negative = inhibition [5] 5.55% | Potency [6] > 46 µM | Potency [7] > 9.22 µM | Potency [8] | Potency [9]

CC(=O)/C(=N\N=C(N)N)c1ccccc1
inactive: Potency [1] > 11.4 µM | activity change, negative = inhibition [2] 8.04% | activity change, negative = inhibition [3] -17.2% [at 2.29 µM] | activity change, negative = inhibition [4] -0.66% | activity, negative = inhibition [5] 7.52% | Potency [6] > 46 µM | Potency [7] > 9.22 µM | Potency [8] | Potency [9]

O=C(O)c1cc(=O)[nH]c(=S)[nH]1
inactive: Potency [1] > 11.4 µM | activity change, negative = inhibition [2] -9.52% | activity change, negative = inhibition [3] -10.7% [at 2.29 µM] | activity change, negative = inhibition [4] 5.67% | activity, negative = inhibition [5] 6.7% | Potency [6] > 46 µM | Potency [7] > 9.22 µM | Potency [8] | Potency [9]

CC12CC[C@@H]3c4ccc(OP(=O)(O)O)cc4CCC3C1CCC2=O (stereo partly specified)
inactive: Potency [1] > 11.4 µM | activity change, negative = inhibition [2] 2.65% | activity change, negative = inhibition [3] -13.4% [at 2.29 µM] | activity change, negative = inhibition [4] 10.4% | activity, negative = inhibition [5] -5.93% | Potency [6] > 46 µM | Potency [7] > 9.22 µM | Potency [8] | Potency [9]

C[N+]1(C)CCc2cc(O)c(O)cc2[C@H]1Cc1ccc(O)c(O)c1
inactive: Potency [1] > 11.4 µM | activity change, negative = inhibition [2] -2.63% | activity change, negative = inhibition [3] -12.1% [at 2.29 µM] | activity change, negative = inhibition [4] -9.29% | activity, negative = inhibition [5] 6.76% | Potency [6] > 46 µM | Potency [7] > 9.22 µM | Potency [8] | Potency [9]
